CYP2C9 activ: increases human cytochrome P450 2C9 activity; P11712; recombinant CYP2C9, luciferin-H conversion, luminescence; active compounds read high; factor 1 = untreated enzyme, 0 = blocked; activation factor at 5 µM; 96,000 compounds, 1.4% hits; AID 1024;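 active means activation factor of 2 or more for CYP2C9 at a 5 µM dose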
sEH activator: activators of human soluble epoxide hydrolase | P34913 | purified human sEH enzymatic activity, activator screen | activation, % at 2 µM | 91,000 compounds, 0.04% hits | AID 717; in the data active means activation above about 37%
CYP2C19 act: activators of human cytochrome P450 2C19 | P33261 | recombinant CYP2C19, luciferin-H EGE luminescence; active compounds read high; 0 = fully inhibited enzyme, 1 = untreated enzyme | activation factor at 5 µM | 96,000 tested, under 10 active | AID 1025;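 active means activation factor of at least 2 at 5 µM in the primary screen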
Target sequence (P33261 whole entry, looked up): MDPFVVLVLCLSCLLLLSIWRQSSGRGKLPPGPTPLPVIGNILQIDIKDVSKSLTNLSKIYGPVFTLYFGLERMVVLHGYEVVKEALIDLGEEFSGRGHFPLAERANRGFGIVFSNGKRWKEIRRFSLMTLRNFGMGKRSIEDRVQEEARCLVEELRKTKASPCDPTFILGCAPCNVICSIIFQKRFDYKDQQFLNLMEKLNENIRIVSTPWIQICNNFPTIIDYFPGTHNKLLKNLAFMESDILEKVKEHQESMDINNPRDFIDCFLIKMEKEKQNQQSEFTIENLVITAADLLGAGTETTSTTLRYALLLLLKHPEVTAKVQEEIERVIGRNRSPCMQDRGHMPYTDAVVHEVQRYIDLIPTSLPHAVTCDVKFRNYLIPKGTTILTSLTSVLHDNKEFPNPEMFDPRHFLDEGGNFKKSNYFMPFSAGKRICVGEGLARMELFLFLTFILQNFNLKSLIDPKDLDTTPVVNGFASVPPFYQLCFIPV
CYP2C9 inh: human CYP2C9 inhibition. AID 777. 96,000 compounds, 20% hits. inhibition, % at 5 µM. P11712. CYP2C9 Supersomes, luciferin-H conversion, luminescence;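 active means blocking of liver enzyme CYP2C9 beyond about 50% at 5 µM, limit read from the data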
CYP2C19 inh: blocks human cytochrome P450 2C19; P33261; CYP2C19 Supersomes, luciferin-H EGE luminescence, 30 min; inhibition, % at 5 µM; 96,000 compounds, 21% hits; AID 778;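 active means CYP2C19 inhibition above a set limit at 5 µM in the primary screen, cut at about 50% in these data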
sEH inhibitor: inhibitors of human soluble epoxide hydrolase | P34913 | recombinant human sEH enzymatic activity assay | inhibition, % at 2 µM | 91,000 compounds, 0.34% hits; in the data active means inhibition above about 80%
Of the large screens only hits and unclear results are named; the others gave an inactive call. Hits are enriched below; roughly 27% of the tested compounds scored in any of these assays.

COc1cc(NC(=O)CCn2c(=O)[nH]c3ccsc3c2=O)cc(OC)c1	none (no result: CYP2C9 activ, CYP2C19 act, CYP2C9 inh, CYP2C19 inh)
COc1ccc(S(=O)(=O)N2CCCN(Cc3cccc(F)c3)CC2)cc1	CYP2C19 inh 60
CCOc1ccccc1NC(=O)N1CCCC1C(=O)Nc1ccc(-n2cnnn2)c(C)c1 (stereo unspecified)	CYP2C9 inh 78.8, CYP2C19 inh 69.9 (no result: sEH activator, sEH inhibitor)
CCOc1ccccc1NC(=O)C(CC(C)C)NC(=O)C1CCCCC1 (stereo unspecified)	none
O=C(Nc1ccccc1C(=O)N1CCCCC1)C1CCCCC1	CYP2C9 inh 56.1 (no result: sEH activator, sEH inhibitor)
Cc1ccc(-n2nc(C(=O)N/N=C/c3cccc(C(F)(F)F)c3)c3ccccc3c2=O)cc1C	none
O=C(Nc1cccc(C(F)(F)F)c1)c1cccnc1N1CCN(CCO)CC1	none
CC(C)(C)n1nnnc1C(c1cccs1)N(Cc1cccnc1)Cc1ccco1 (stereo unspecified)	CYP2C9 inh 83, CYP2C19 inh 86
Cc1nn(C)c(Oc2ccccc2)c1CCNS(=O)(=O)c1ccc(Cl)cc1	CYP2C9 inh 79.9, CYP2C19 inh 96.8 (no result: sEH activator, sEH inhibitor)
CCOC(=O)c1c(C)[nH]c(N=Nc2ccc(C)cc2C)c1C	none
CCN(CC)C(=O)Cn1cc(/C=C(\C#N)C(=O)N2CCN(c3ccccc3)CC2)c2ccccc21	CYP2C9 inh 56, CYP2C19 inh 71
O=c1c2ccccc2nc(-c2ccccc2)n1CCN1CCOCC1	none (no result: sEH activator, sEH inhibitor)
COc1cc(-c2nnc(SCc3c(F)cccc3Cl)o2)cc(OC)c1OC	CYP2C9 inh 58
COC(=O)c1c(-c2ccncc2)csc1NC(=O)c1ccoc1C	CYP2C9 inh 74.3, CYP2C19 inh 93.7
COc1ccccc1-c1nc(C#N)c(N2CCN(C(c3ccccc3)c3ccccc3)CC2)o1	none
O=C(NCCO)c1cccc(Nc2nc(-c3ccccc3)c3cc(Cl)ccc3n2)c1	none
CCCCOC(=O)/C(=C\c1ccc([N+](=O)[O-])o1)NC(=O)c1ccccc1	none (no result: CYP2C9 activ, CYP2C19 act, CYP2C9 inh, CYP2C19 inh)
COc1ccc(/C=C(/NC(=O)c2ccccc2)C(=O)N/N=C/c2ccc3c(c2)OCO3)cc1OC	none
CCCCNC(=O)Nc1cnn(CC)c1C(N)=O	none
CCN(CC)S(=O)(=O)c1ccc2[nH]c(=O)[nH]c2c1	none (no result: sEH activator, sEH inhibitor)
CCCn1c(SCC(=O)OCc2ccccc2)nc2c1c(=O)n(C)c(=O)n2C	none
CCOC(=O)c1cnc(-n2nc(C)cc2C)nc1Nc1ccc(OC)cc1	none
CC(=O)c1cc(-c2ccc(F)cc2)n(CC(=O)NCc2cccs2)c1C	CYP2C19 inh 81
CCC1CCCCN1C(=O)c1c[nH]c2ccc(S(=O)(=O)N(C)c3ccc(Cl)cc3)cc2c1=O (stereo unspecified)	CYP2C9 inh 83.2, CYP2C19 inh 74.1
CCOC(=O)c1c(C)[nH]c(C)c1C(=O)CSc1nnc(-c2ccncc2)n1C	CYP2C9 inh 63, CYP2C19 inh 98
CSc1ccc(C(=S)N2CCN(Cc3ccccc3)CC2)cc1	CYP2C19 inh 52
Cc1ccc(C(=O)c2coc3ccc(O)c(CN4CCN(C)CC4)c23)cc1	CYP2C19 inh 78
CCOC(=O)c1ccc2nc3c(cc2c1)CCS3	none
Nc1nc(SCc2nc(-c3ccccc3)no2)[nH]c(=O)c1-c1ccccc1	CYP2C9 inh 82, CYP2C19 inh 73
Cc1nn(C(=O)c2ccc3c(c2)OCO3)c(N)c1-c1ccccc1	CYP2C9 inh 53
COc1ccc2c(c1)C(C)=CC(C)(C)N2C(=O)CSc1nnc(-c2ccc(C)cc2)o1	CYP2C9 inh 65.1, CYP2C19 inh 65.8
O=C(NC1CCN(Cc2nnnn2CCc2ccccc2)CC1)c1ccccc1F	none
CCOc1cc(S(=O)(=O)N2CCN(Cc3ccccc3)CC2)ccc1Br	CYP2C19 inh 97
Nc1nnc(COc2ccc(Br)cc2Br)s1	CYP2C19 inh 71
CCOC(=O)c1cnc(Nc2nc3ccccc3o2)nc1CN1CCN(c2ccccc2)CC1	none (no result: CYP2C9 activ, CYP2C19 act, CYP2C9 inh, CYP2C19 inh)
COc1ccc(C(=O)NCC(=O)n2nc(C)cc2C)cc1OC	CYP2C9 activ 2
CC(C)(C)N1CC(COc2ccccc2)OC1=O (stereo unspecified)	CYP2C19 inh 71
CCOC(=O)c1c(C)[nH]c(C(=O)COC(=O)c2ccc(N3CCCC3=O)cc2)c1C	CYP2C9 inh 90
CCCCCCC(=O)c1c(C)[nH]c(C(=O)OCC)c1C	CYP2C9 inh 71
O=C(NCCNc1ccc([N+](=O)[O-])cc1)c1ccccc1Br	none
COc1ccc(-c2cc(C(=O)OCC(=O)N(C)C)c3ccccc3n2)cc1	CYP2C9 inh 72, CYP2C19 inh 88 (no result: sEH activator, sEH inhibitor)
CCOC(=O)CCNC(C(=O)OCC)c1ccccc1 (stereo unspecified)	none
Cc1nc2ccccc2n1CCc1nc2c3ccccc3nc(SCC#N)n2n1	none
CCS(=O)(=O)NCCc1cc2c(OC)ccc(OC)c2[nH]c1=O	none (no result: CYP2C9 activ, CYP2C19 act, CYP2C9 inh, CYP2C19 inh)
Cc1occc1-c1nnc(SCC(=O)Nc2nc3ccccc3s2)o1	CYP2C9 inh 75, CYP2C19 inh 79
CNC(=O)C1C(=S)NC(N)=C(C#N)C1c1ccccc1 (stereo unspecified)	none
O=C(Nc1ccc(Cl)cc1)N1CC=CCC1	none (no result: sEH activator, sEH inhibitor)
COC(CNc1cc(=O)oc2ccccc12)OC	none
Cc1cccc(NC(=O)C2CC(=O)n3cnnc3S2)c1 (stereo unspecified)	none
O=S(=O)(NC1CCCC1)c1ccc(S(=O)(=O)N2CCN(c3ccccc3)CC2)cc1	none
Cc1ccc(C)c(NC(=S)NC(NC(=O)Cc2ccccc2)C(Cl)(Cl)Cl)c1 (stereo unspecified)	CYP2C19 inh 50.2
COc1ccc(S(=O)(=O)Nc2ccc3c(c2)OCO3)cc1	CYP2C9 inh 55.6, CYP2C19 inh 92.8
CCOC(=O)c1cccc(NC(=O)CSc2nnc(COc3ccccc3C)o2)c1	none
COc1cc(C2NC(=O)C(C#N)=C(S)N2c2ccc(C)cc2)ccc1OC(C)C (stereo unspecified)	none
CCOc1cc(C(=O)Nc2ccc3c4c(cccc24)C(=O)N3CC)cc(OCC)c1OCC	CYP2C9 inh 57.2
Cc1ccccc1C1NS(=O)(=O)N=C1N (stereo unspecified)	none
CCCn1c(SCC(=O)Nc2ccc3c(c2)OCO3)nc2c1c(=O)n(C)c(=O)n2C	none (no result: sEH activator, sEH inhibitor)
CCOc1ccccc1CN1CCN(S(C)(=O)=O)CC1	none
COc1ccc(CNC(=O)C(c2ccc(C)o2)N(C(=O)c2csnn2)c2ccc(C(C)C)cc2)cc1 (stereo unspecified)	CYP2C9 inh 52, CYP2C19 inh 51
O=S(=O)(Nc1ccc2c(c1)OCO2)c1ccc(Br)s1	CYP2C9 inh 96.5, CYP2C19 inh 78.0
Cc1cccc(N2CCN(C(=O)c3ccncc3)CC2)c1C	CYP2C9 inh 86.0, CYP2C19 inh 99.9
Nc1cc(CN2C(=O)c3ccccc3C2=O)cc(Cl)c1O	CYP2C9 activ 3.5
COc1ccc(C(=O)/C=C/N2CCCCC2)cc1OC	CYP2C9 activ 2.6 (no result: sEH activator, sEH inhibitor)
CC(C)OCCCN1CN(S(=O)(=O)c2ccc(Cl)cc2)c2nc3ccccc3nc21	none
COC(=O)c1cc(NS(=O)(=O)c2ccc(OC)c(OC)c2)ccc1Cl	CYP2C9 inh 80, CYP2C19 inh 100
N#CC1=C(N)OC2=C(C(=O)CCC2)C12CCC1(CC2)OCCO1	none
